Sampled rows, rich in hits. Any-hit rate of the full collection: about 2.3%.
ROS inducer: raises reactive oxygen species in U2OS cancer cells; U2OS ROS induction, H2DCF-DA fluorescence; ROS induction (% of piperlongumine), % at 10 µM; hit rate 2% among 46,000; in the data active = ROS induction above about 79%, passing the limit was not always enough;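 also: 0% = DMSO vehicle median and 100% = reference compound median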
YB-1 expression: YB-1 expression inhibition. U2OS, qRT-PCR YB-1 vs CDIP delta delta Cp, 16 h; hits give high values; zero = DMSO, each unit about twofold. delta delta Cp (YB-1 minus CDIP) (concentration not given with the values). hit rate 0.37% among 30,000;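 active = delta delta Cp rounded down to an integer at or above 3, about 3 SD of DMSO wells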;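 also: higher means less YB-1 transcript or more CDIP transcript relative to DMSO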
Active calls of the source: *; ? = inconclusive; . = no result given.

SMILES	ROS inducer	YB-1 expression
CCOC(=O)CN(C1=NS(=O)(=O)c2ccccc21)c1ccccc1	4	.
Cc1cc(C)cc(NC(=O)c2ccc3c(c2)NC(=O)c2ccccc2S3)c1	11	.
C[C@H](CO)N1C[C@H](C)[C@@H](CN(C)Cc2ccc(Oc3ccccc3)cc2)Oc2ccc(NC(=O)Nc3ccc(F)cc3)cc2C1=O	5	-0.091
C[C@H]1CN([C@@H](C)CO)C(=O)c2cc(NC(=O)Nc3ccc4c(c3)OCO4)ccc2O[C@@H]1CN(C)Cc1ccc(C(F)(F)F)cc1	94*	0.061
O=C(N/N=C/c1ccc(CO)o1)c1ccccc1O	-4	0.4
COCCOC(=O)N1C(=O)[C@@]2(c3cc(C#CCC(C(=O)OC)C(=O)OC)ccc31)[C@H](C(N)=O)[C@H]1C(=O)O[C@H](c3ccccc3)[C@H](c3ccccc3)N1[C@@H]2c1ccc(OCCO)cc1	?	-0.17
C(=Nc1ccc(N2CCOCC2)cc1)c1ccc(Sc2nc3ccccc3[nH]2)o1	-4	.
C=CCn1cc(C=C2C(=O)OC3(CCCC3)OC2=O)c2ccccc21	45	.
COCCOC(=O)N1C(=O)[C@@]2(c3cc(C#CCC(C(=O)OC)C(=O)OC)ccc31)[C@H](C(=O)N1CCN(c3ncccn3)CC1)[C@H]1C(=O)O[C@H](c3ccccc3)[C@H](c3ccccc3)N1[C@@H]2c1ccc(O)cc1	50	-0.052
C[C@H](CO)N1C[C@H](C)[C@H](CN(C)Cc2ccc(Oc3ccccc3)cc2)Oc2ccc(NS(=O)(=O)c3cccs3)cc2CC1=O	22	-0.18
C[C@H]1CN([C@@H](C)CO)C(=O)Cc2cc(NS(=O)(=O)c3cn(C)cn3)ccc2O[C@H]1CN(C)Cc1ccc(Oc2ccccc2)cc1	89*	0.069
NS(=O)(=O)c1ccc(NC(=O)CSC2=NCCS2)cc1	-15	.
NC(=O)CSc1nnc(-c2ccncc2)n1-c1ccc(Br)cc1	0	.
COc1cccc(C2CC(C(F)(F)F)n3ncc(C(=O)O)c3N2)c1 (configuration not stated)	14	-0.09
COc1ccc(-c2cc(C(F)F)n3ncc(C(=O)Nc4cccc(S(=O)(=O)N5CCOCC5)c4)c3n2)cc1	133*	.
C[C@@H]1CN([C@H](C)CO)C(=O)c2cc(NC(=O)Nc3cccc4ccccc34)ccc2O[C@@H]1CN(C)C(=O)Nc1ccccc1	84*	-0.2
COC(=O)C1C(=O)NC(SCC(=O)NCc2ccccc2)=C(C#N)C1c1ccccc1F (configuration not stated)	13	.
O=C(CSc1nnc(-c2ccc([N+](=O)[O-])cc2)n1-c1ccccc1)N1CCOCC1	-9	.
O=C(NO)c1cccc(C(=O)N/N=C/c2cc(F)ccc2O)c1	-10	-0.2
C[C@@H]1CCCCO[C@H](CN(C)C(=O)CCC(F)(F)F)[C@@H](C)CN([C@H](C)CO)C(=O)c2cc(N(C)C)ccc2O1	4	9.9*
COC(=O)C(CC#Cc1ccc2c(c1)[C@]1(C(=O)N2)[C@H](C(N)=O)[C@H]2C(=O)O[C@H](c3ccccc3)[C@H](c3ccccc3)N2[C@@H]1c1ccccc1OCCO)C(=O)OC	142*	-0.79
C[C@@H]1CN([C@@H](C)CO)C(=O)c2cc(NC(=O)Cc3ccccc3)ccc2O[C@@H]1CN(C)Cc1ccccc1	8	-0.11
CC(C)(C)NC(=O)c1ccccc1	-1	-0.31
O=C(Nc1ccc(N2CCCCC2)cc1)c1ccncc1	87*	-0.5
C[C@@H]1CN([C@@H](C)CO)C(=O)Cc2cc(NC(=O)Cn3cnnn3)ccc2O[C@@H]1CN(C)C(=O)Nc1ccc2c(c1)OCO2	3	-0.35
SMILES	ROS inducer	YB-1 expression
O=C(NC(c1ccccc1)c1ccccc1)c1cccnc1	-2	.
CCOC(=O)c1nnn2c1nc(Sc1nnc(-c3ccncc3)n1C)c1ccccc12	161*	-0.79
CCOC(=O)c1c(C(C)(C)C)oc2ccc(OCC(=O)OC)cc12	60	-0.37
COc1ccc(-c2nc3cc(C)ccc3o2)cc1	73	.
COc1ccc(-c2oc3c(OC)c(OC)c(OC)c(O)c3c(=O)c2OC)cc1OC	102*	-0.35
COc1ccc(-c2noc(CSc3nnc(-c4ccccc4)n3C)n2)cc1	125*	.
C[C@@H]1CCCCO[C@@H](CN(C)C(=O)C2CCCCC2)[C@@H](C)CN([C@H](C)CO)C(=O)c2cc(NS(C)(=O)=O)ccc2O1	91*	0.42
Cc1ccc(F)c(NC(=O)CSc2ncn(-c3ccccc3)n2)c1	-6	.
C[C@@H]1CN([C@H](C)CO)C(=O)c2cccc(NC(=O)CCCCCC(=O)Nc3ccccc3N)c2O[C@@H]1CN(C)Cc1ccc2c(c1)OCO2	-6	0.025
C[C@H](CO)N1C[C@H](C)[C@H](CN(C)Cc2ccc3c(c2)OCO3)Oc2ccc(NC(=O)CCCCCC(=O)Nc3ccccc3N)cc2C1=O	-5	0.4
C[C@H](CO)N1C[C@H](C)[C@H](CN(C)C(=O)Nc2ccc(F)cc2)Oc2c(NC(=O)Nc3ccccc3)cccc2C1=O	-3	-0.39
O=C1NC(=O)N(c2ccccc2F)C(=O)/C1=C/c1cn(CC(=O)N2CCCC2)c2ccccc12	100*	.
CCc1ccc(/C(C#N)=C/C=C/c2ccccc2)cc1	33	-0.3
Cc1cc(C)c(S(=O)(=O)N2CCc3ccccc32)c(C)c1	105*	.
C[C@H]1CN([C@@H](C)CO)C(=O)c2cccc(NC(=O)Nc3ccc(C(F)(F)F)cc3)c2O[C@@H]1CN(C)S(=O)(=O)c1ccc(Cl)cc1	1	0.23
COc1ccc(C(=O)COc2ccc(NC(=O)c3cccc([N+](=O)[O-])c3)cc2)cc1	7	.
Cc1cc(C)c2nc(NC3=NC(c4ccccc4)CC(=O)N3)nc(C)c2c1 (configuration not stated)	114*	.
CC1CCCC(NC(=O)c2ccc3c(SCC(=O)O)c4c(nc3c2)CCC4)C1C (configuration not stated)	-9	.
C[C@H]1CN([C@@H](C)CO)C(=O)c2cc(NS(C)(=O)=O)ccc2O[C@H]1CN(C)C(=O)NC1CCCCC1	-7	-0.076
Cc1noc(C)c1NC(=O)Nc1ccc2c(c1)CC(=O)N([C@H](C)CO)C[C@@H](C)[C@@H](CN(C)S(=O)(=O)c1cccs1)O2	106*	-0.24
c1ccc(CNc2nc(NC3CCCCC3)nc(N3CCOCC3)n2)cc1	27	.
